This test has as its target furin, P09958. The test is described as follows: furin cleavage Z-score vs untreated control; higher = more cleavage, active = 3.5 or more, inactive = 1 or less, 8 variable residues between constant flanks. Put shortly: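 The cleavage Z-score was derived for purified furin acting on 8-mer peptides held on magnetic beads and fused to a cDNA oligonucleotide. Digests lasted 7.5, 15 or 30 min at 1:10 enzyme:substrate in 50 mM HEPES pH 7.5 with CaCl2 and NaCl. Sequencing counts of released DNA, log-transformed against furin-free reactions, were lowess-adjusted and scaled by median absolute deviation.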

The list shows a part of the results. The hit rate among all sequences tested is not known here.

Chain of furin, P09958 (P09958 whole entry, the tested form may be a part): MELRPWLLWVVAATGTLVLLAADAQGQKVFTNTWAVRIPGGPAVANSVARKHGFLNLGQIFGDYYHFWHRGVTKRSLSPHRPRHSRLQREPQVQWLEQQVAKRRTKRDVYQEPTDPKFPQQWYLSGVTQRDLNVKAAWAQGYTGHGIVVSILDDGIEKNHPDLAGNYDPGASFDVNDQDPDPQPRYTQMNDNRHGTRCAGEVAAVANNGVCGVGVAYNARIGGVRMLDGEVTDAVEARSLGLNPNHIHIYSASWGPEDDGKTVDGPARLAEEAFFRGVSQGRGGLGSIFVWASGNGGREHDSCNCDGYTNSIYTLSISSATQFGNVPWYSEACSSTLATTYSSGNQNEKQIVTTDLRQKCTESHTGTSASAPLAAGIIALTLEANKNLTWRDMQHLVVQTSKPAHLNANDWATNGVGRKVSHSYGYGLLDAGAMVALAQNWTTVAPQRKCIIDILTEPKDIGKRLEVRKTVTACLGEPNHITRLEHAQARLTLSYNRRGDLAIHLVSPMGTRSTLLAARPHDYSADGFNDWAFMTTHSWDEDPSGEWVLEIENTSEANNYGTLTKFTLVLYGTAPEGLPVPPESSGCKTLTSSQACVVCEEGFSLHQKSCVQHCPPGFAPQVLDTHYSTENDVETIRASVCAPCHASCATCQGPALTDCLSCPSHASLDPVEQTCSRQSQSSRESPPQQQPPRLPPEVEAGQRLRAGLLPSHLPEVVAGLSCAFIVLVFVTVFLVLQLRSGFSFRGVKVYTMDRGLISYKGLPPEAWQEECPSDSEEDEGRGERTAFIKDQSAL

As to CAVRVCEKMAAGNASASA [HC1454], the “furin cleavage Z-score” value runs as follows: (7.5 min) -0.509 (inactive); (15 min) -1.63 (inactive); (30 min) -0.874 (inactive).
For CAVVCCSMSLAGNASASA [HC2085], in that order: -0.7 (inactive), -0.0853 (inactive) and 0.456 (inactive).
The corresponding values for CAACNWTRGEAGNASASA [HC482] are 0.0668 (inactive), 0.0745 (inactive) and -0.647 (inactive).
For CATTPYSGSWAGNASASA [HC57], in that order: -0.402 (inactive), -1.77 (inactive) and -1.07 (inactive).
For CAVVCCSMSEAGNASASA [HC2092], the “furin cleavage Z-score” value by setting is: (7.5 min) 0.169 (inactive); (15 min) -0.137 (inactive); (30 min) 0.14 (inactive).
For CAGKLPATQLAGNASASA [HC286], in that order: -0.891 (inactive), 0.888 (inactive) and -0.728 (inactive).
For the sequence CALTGRDKNQAGNASASA [HC684], the “furin cleavage Z-score” value is -0.69 (inactive) (7.5 min), -0.684 (inactive) (15 min) and -0.181 (inactive) (30 min).
For CARSNRFSWMAGNASASA [FS-3088], in that order: 1.34, 0.175 (inactive) and 0.252 (inactive).
The corresponding values for CARSWRLACEAGNASASA [FS-2610] are -1.13 (inactive), -1.31 (inactive) and -0.906 (inactive).
With CARFKRAIFQAGNASASA [FS-3154], the “furin cleavage Z-score” value by setting is: (7.5 min) 3.12; (15 min) 6.07 (active); (30 min) 9.35 (active).
Consider CARAQRSPQQAGNASASA [FS-2129], for which the “furin cleavage Z-score” value is, setting by setting: (7.5 min) -0.476 (inactive); (15 min) 0.539 (inactive); (30 min) 1.62.
The corresponding values for CARFKRLACMAGNASASA [FS-2488] are 1.67, 1.17 and 4.11 (active).
The corresponding values for CARFKRLADMAGNASASA [FS-2489] are 2.25, 3.3 and 4.96 (active).
The corresponding values for CATFDRLQVLAGNASASA [HC1397] are -1.63 (inactive), -1.93 (inactive) and -0.453 (inactive).
Turning to CARFERAIGPAGNASASA [FS-2662], the “furin cleavage Z-score” value by setting is: (7.5 min) 1.09; (15 min) 0.675 (inactive); (30 min) 1.32.
For CAQEKRSVFQAGNASASA [FS-2249], in that order: -0.752 (inactive), 1.01 and 0.632 (inactive).
For CARFKKLADMAGNASASA [FS-2414], in that order: -1 (inactive), -2.01 (inactive) and 0.965 (inactive).
For CARFKRDPNQAGNASASA [FS-1891], in that order: 5.07 (active), 6.2 (active) and 6.47 (active).
CAPLTDFDQGAGNASASA [HC391]: the “furin cleavage Z-score” value runs as follows: (7.5 min) -0.36 (inactive); (15 min) -0.0198 (inactive); (30 min) -2.39 (inactive).
The corresponding values for CAVLAGIAYFAGNASASA [HC338] are -0.161 (inactive), 0.738 (inactive) and -0.272 (inactive).
In the case of CAEHTTPCSGAGNASASA [HC1975], the “furin cleavage Z-score” value is -1.73 (inactive) (7.5 min), -1.12 (inactive) (15 min) and 0.179 (inactive) (30 min).
In the case of CATYPCSGSWAGNASASA [HC1849], the “furin cleavage Z-score” value (7.5 min) is -0.56 (inactive), the “furin cleavage Z-score” value (15 min) was -0.736 (inactive) and the “furin cleavage Z-score” value (30 min) was -0.826 (inactive).
CARLRRLAEGAGNASASA [FS-2715]: the “furin cleavage Z-score” value was -0.759 (inactive) (7.5 min), -0.389 (inactive) (15 min) and -0.211 (inactive) (30 min).
The corresponding values for CARYRRVITVAGNASASA [FS-1844] are -0.325 (inactive), -0.579 (inactive) and 0.939 (inactive).
The corresponding values for CARYRRVAEGAGNASASA [FS-1980] are 3.4, 4.71 (active) and 4.58 (active).
The corresponding values for CARPWRPAEGAGNASASA [FS-2442] are -1.33 (inactive), -0.417 (inactive) and 0.551 (inactive).
As to CARYRRHGTHAGNASASA [FS-1942], the “furin cleavage Z-score” value is, setting by setting: (7.5 min) 3.5; (15 min) 5.79 (active); (30 min) 6.5 (active).
The corresponding values for CARYRRGFIHAGNASASA [FS-1810] are 1.59, 3.75 (active) and 4.82 (active).
For CARYRRWMKNAGNASASA [FS-2321], in that order: -1.37 (inactive), -0.188 (inactive) and 2.73.

These data come from the supplement of paper PMC3545927.
